# Hck-Nef inh: human Hck-Nef kinase inhibition | P08631 | Recombinant Hck-YEEI plus Nef, Z-Lyte FRET kinase assay | inhibition, % at 20 µM | 220,000 compounds, 0.68% hits;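 active means Hck-Nef kinase inhibition above about 50%, limit read from the data; inactive means inhibition below that limit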
# Mcl-1 Bim block: human Bim-Mcl-1 interaction inhibition | inhibition, % at 10 µM | AID 1009 | 190,000 compounds, 0.1% hits | Bead-based flow cytometry, Bim peptide-Mcl-1 binding; in the data active means inhibition above about 40%
# Target sequence (Q07820 whole entry, looked up): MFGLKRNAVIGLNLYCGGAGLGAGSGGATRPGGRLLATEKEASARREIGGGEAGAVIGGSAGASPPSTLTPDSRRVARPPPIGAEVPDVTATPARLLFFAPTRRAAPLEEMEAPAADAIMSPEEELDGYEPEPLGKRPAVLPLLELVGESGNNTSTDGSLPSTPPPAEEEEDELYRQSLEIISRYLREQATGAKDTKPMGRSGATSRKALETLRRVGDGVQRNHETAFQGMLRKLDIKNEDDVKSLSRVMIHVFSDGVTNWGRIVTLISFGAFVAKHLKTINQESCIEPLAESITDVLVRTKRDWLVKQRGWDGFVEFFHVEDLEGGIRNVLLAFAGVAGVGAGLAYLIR
# Mcl1-Noxa inh: Mcl-1/Noxa interaction inhibition. TR-FRET Mcl-1/Noxa peptide binding, 2 h. 220,000 compounds, 1.5% hits. AID 1022. inhibition, % at 21.7 µM. Q07820;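 active means compounds that cut the protein-peptide binding signal by more than 50% relative to plate controls in a single-dose test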;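 further: His-tagged Mcl-1 with rhodamine Noxa BH3 peptide and terbium anti-His antibody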
# Pf gametocyte: inhibitors of late stage P. falciparum gametocyte viability | 150,000 compounds, 0.065% hits | inhibition, % at 10.9 µM | P. falciparum stage V gametocytes, ATP luminescence, 24 h;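 active means inhibition above the mean plus 3 SD of compounds within the control limits, set per campaign, cut at about 38% in these data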
# Mcl1 Bid PPI: disrupts binding of human Mcl-1 to Bid peptide; 220,000 compounds, 0.97% hits; AID 1021; Q07820; TR-FRET Mcl-1/Bid-Dy647 peptide binding, 1536-well; inhibition, % at 21.7 µM;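 active means compounds that cut the binding signal by more than half at the single screening dose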;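 further: His-tagged Mcl-1 with europium anti-His antibody binding Bid BH3 peptide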
# 14-3-3 Bad PPI: disrupts binding of bovine 14-3-3 zeta to phospho-Bad peptide. TR-FRET 14-3-3zeta/Dy647-pBad peptide displacement, 1 h. P63103. 220,000 compounds, 0.71% hits. inhibition, % at 21.7 µM;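 active means inhibition above about 70%, limit read from the data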
# Target sequence (P63103 whole entry, looked up): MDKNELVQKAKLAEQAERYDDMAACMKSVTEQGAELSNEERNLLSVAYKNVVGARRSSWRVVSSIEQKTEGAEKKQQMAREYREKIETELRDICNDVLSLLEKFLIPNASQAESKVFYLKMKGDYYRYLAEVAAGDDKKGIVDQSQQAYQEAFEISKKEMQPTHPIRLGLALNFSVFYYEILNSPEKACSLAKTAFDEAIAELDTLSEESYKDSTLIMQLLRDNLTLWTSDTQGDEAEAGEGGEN
# Hck Nef conf: Hck-Nef kinase inhibition, confirmation. Recombinant Hck-YEEI:Nef, Z-Lyte FRET kinase assay. shares compounds with Hck-Nef inh. calls only at 10 µM. 1,300 compounds, 28% hits;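 active means average inhibition of at least 50%, with Z-scores no higher than 3 in both the phospho-tyrosine peptide and fluorescence counterscreens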
# Numbers stand for hits; i = inactive; nt = not tested or not shown; + = active, no number; [ ] = dose if it differs, or a comment. An excerpt weighted towards active compounds, which were near 2.9% of everything screened.
SMILES,Hck-Nef inh,Mcl-1 Bim block,Mcl1-Noxa inh,Pf gametocyte,Mcl1 Bid PPI,14-3-3 Bad PPI,Hck Nef conf
COc1ccc2c(c1)OC1=C(C(=O)CCC1)C2C1=C(O)CCCC1=O (centres undefined),i,i,i,nt,i,73,nt
O=C(O)CCCN=CC1=C(O)C(C(=O)c2ccccc2)CCC1=O (centres undefined),i,i,i,nt,i,i,nt
O=C(O)c1cccc(S(=O)(=O)N2CCSCC2)c1,i,i,i,i,i,76.9,nt
Cc1cc(C)c2nc(-c3ccccn3)cc(C(=O)Nc3ccc(S(=O)(=O)Nc4onc(C)c4C)cc3)c2c1,71,i,79,nt,i,i,+
Cc1ccc(N(CC(=O)N/N=C/c2cccnc2)S(=O)(=O)c2ccccc2)cc1,i,i,i,i,i,i,nt
CCN(CC)c1ccc(-c2nn3c(-c4ccccc4OC)nnc3s2)cc1,51,i,i,nt,i,i,i
CCOC(=O)N1CCN(C(=O)c2ccc3c(=O)n(-c4ccc(F)cc4)c(=S)[nH]c3c2)CC1,53,i,i,i,i,i,i
NS(=O)(=O)c1ccc(NC(=O)/C=C/c2cn(-c3ccccc3)nc2-c2cccc(Cl)c2)cc1,89.6,i,i,nt,i,i,i
CCOc1ccccc1NC(=O)NCc1ccc(F)cc1,i,i,i,i,i,i,nt
O=C(NC1CCCC1)C(c1ccc(F)cc1)N(Cc1ccc(Cl)cc1)C(=O)CCl (centres undefined),i,i,i,i,i,i,nt
O=C1N=C(N2CCN(c3ccccc3)CC2)S/C1=C\c1ccco1,i,i,i,i,i,i,nt
Cc1cccc(NC(=O)CSc2ncnc3c2oc2ccccc23)c1,i,i,i,nt,i,i,nt
COC(=O)c1cc(O)cc(OC)c1C(=O)c1c(O)cc(C)cc1O,i,nt,i,nt,i,i,nt
O=C(OCc1cc(=O)n2c(n1)sc1ccccc12)c1ccc(O)cc1O,i,i,i,i,i,i,nt
COc1ccc2c(Cl)c(C(=O)N/N=C/c3ccc4c(c3)OCO4)sc2c1,i,i,i,i,i,73[fluorescence artefact?],nt
CCOC(=O)COc1ccccc1-c1ccno1,i,i,i,i,i,i,nt
CCOC(=O)Cn1nnnc1CN(Cc1ccc(OC)cc1)Cc1cc2cc(CC)ccc2[nH]c1=O,i,i,i,i,i,i,nt
N#Cc1ccc(/C=C\c2nccc3c2[nH]c2ccccc23)cc1,57.3,i,i,i,i,i,i
COc1ccc(S(=O)(=O)N2CCC(C(=O)Nc3c(F)cccc3F)CC2)cc1,i,i,i,nt,i,i,nt
O=C(/C=C/c1ccco1)Nc1cccc(NC(=O)/C=C/c2ccco2)n1,i,i,72,i,i,i,nt
CCOC(=O)c1ccc2c(c1)C1C=CCC1C(C(=O)O)N2 (centres undefined),59,i,104,nt,62,i,+
COc1ccc(S(=O)(=O)Nc2cc3c(cc2C(C)=O)OCO3)cc1,54,i,i,i,i,i,i
O=C(Nc1nn[nH]n1)c1cc(-c2ccc(Cl)c(Cl)c2Cl)nc2ccccc12,119,i,i,i,i,i,i
O=C1C(=O)N(c2ccccn2)C(c2ccc(Br)cc2)/C1=C(/O)c1ccc(Br)cc1 (centres undefined),nt,nt,nt,i,nt,nt,nt
O=c1c2ccccc2ncn1-c1cccc([N+](=O)[O-])c1,nt,nt,nt,i,nt,nt,nt
SMILES,Hck-Nef inh,Mcl-1 Bim block,Mcl1-Noxa inh,Pf gametocyte,Mcl1 Bid PPI,14-3-3 Bad PPI,Hck Nef conf
COc1ccc(NC(=O)c2c3c(nc4ccccc24)CCC3)cc1S(=O)(=O)N1CCOCC1,i,i,67,nt,i,i,nt
O=C(CN1CC[n+]2c(-c3ccccc3)csc21)c1ccc(Br)cc1,67,nt,i,i,i,i,+
COc1ccc(S(=O)(=O)NCc2cn3c(C)csc3n2)cc1F,i,i,i,nt,i,i,nt
CN=c1scc(-c2ccco2)n1/N=C/c1ccc(O)c(O)c1,51,i,73,i,i,i,i
Cc1nc2ccccc2c(=O)n1NC(=O)c1cccnc1Cl,i,i,i,i,i,i,nt
O=C(COc1ccc(/C=N/NC(=O)c2cc3ccccc3o2)cc1Br)Nc1ccccc1,79.3,i,i,nt,82.0,85.8[fluorescence artefact?],+
CN(C)C=Nc1nonc1-c1ccccc1,i,nt,i,i,i,i,nt
CC(=O)OCC1=C(C(=O)O)N2C(=O)C(NC(=O)CCn3nc(C(F)(F)F)c(Br)c3C3CC3)C2SC1 (centres undefined),60,i,i,nt,i,i,i
Cc1ccc(-c2cn(CCC(=O)O)c(-c3ccc(Cl)nc3)n2)cc1,nt,nt,nt,i,nt,nt,nt
CCOCCCNCC(=O)Nc1ccccc1N1CCOCC1,i,i,i,i,i,71.0,nt
CCS/C(N)=N/N=C/c1cc(C)ccc1O,51.3,i,i,nt,i,i,i
Cc1ccc(-n2c3nc(=O)n(C)c(=O)c-3cc3ccccc32)cc1,i,nt,i,i,i,i,nt
O=C(Nc1c(-c2cccs2)nc2ccccn12)c1ccccc1F,i,i,i,nt,i,i,nt
O=C1/C(=C/c2cccs2)Sc2ccccc21,i,75,i,i,i,i,nt
CCN(CC)c1ccc(/C=N/N2CCN(Cc3ccccc3)CC2)cc1,57,i,75,i,i,i,i
COc1ccc(N=C2NC(=O)/C(=C\c3ccco3)S2)cc1,61,i,i,i,i,i,i
CCN(CC)c1ccc(/C=C2/C(=O)c3ccc(C(=O)O)cc3C2=O)cc1,55,nt,58,i,i,i,i
C#CCOCCOCCOCCNc1nc(N2CCN(C(=O)[C@H]([C@@H](C)O)n3cc(CCCCN)nn3)CC2)nc(N2CCN(C(=O)[C@H](Cc3ccc(O)cc3)n3cc(CCO)nn3)CC2)n1,i,i,i,i,i,i,nt
COc1cc2ncnc(NCc3ccccc3Cl)c2cc1OC,73.6,i,i,i,i,i,nt
Nc1ncnc2oc(-c3ccco3)c(-c3ccco3)c12,71,i,82,nt,i,i,+
Cc1nc(Nc2ccc(C(=O)O)cc2)sc1-c1ccccc1,56,i,i,i,i,i,i
O=C(NC(=S)Nc1ccc(Cc2ccncc2)cc1)c1ccc(F)cc1,68.2,i,i,i,i,i,i
CCOC(=O)C1CCN(c2cc(C)nc3ccc(OC)cc23)CC1,i,i,i,i,i,i,nt
O=c1c2c(-c3ccc(Cl)cc3)csc2ncn1/N=C/c1cccc([N+](=O)[O-])c1O,89,i,i,i,i,i,+
S=C(Nc1ccccc1Cl)NC1CCC(NC(=S)Nc2ccccc2Cl)CC1 (centres undefined),i,i,i,nt,i,i,nt
COc1ccc(N(C(C)C(=O)NC2CCCCCC2)S(C)(=O)=O)cc1 (centres undefined),i,i,i,nt,i,i,nt
Cc1ccc(-n2sc3ccccc3c2=O)cc1S(=O)(=O)N1CCCCC1,114.8,i,53.5,i,i,i,+
